Several values for one entry are separate records, joined by “and”; a condition that tells them apart may be missing. Identical values can stand only once. Results filed as inconclusive are left out. Entries that show only a call come without a potency. Some compounds were tested as several samples or in several runs, with calls that do not always agree. Activity calls are given as the source filed them. Unless noted, calls come from the whole dose curve; as a rule, active = well fitted curve in the direction sought with a large enough effect in the repeat runs; inconclusive = weak or mixed curves; inactive = no such curve, though single readings can be large; an effect the other way counts as inactive or inconclusive.
How the values were obtained:
[1] = qHTS assay for small molecule agonists of the p53 signaling pathway (AID 651631; calls by dose curve; note: nearly all actives have a fitted effect of over 15% in size; note: potency is the fitted concentration of half-maximal effect); settings: HCT-116 p53RE-bla reporter, beta-lactamase FRET ratio, 16 h; series mostly up to 73.3 µM
Outline: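 p53RE-bla HCT-116 cells; compounds 16 h, 37 °C; LiveBLAzer B/G FRET substrate 2 h RT; fluorescence intensity read-out, qHTS format.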

[2] = qHTS assay for small molecules that induce genotoxicity in human embryonic kidney cells expressing luciferase-tagged ATAD5 (AID 651632); settings: HEK293T ATAD5-luciferase induction, 16 h; series mostly up to 83.3 µM; note: nearly all actives have a fitted effect of over 15% in size
Outline: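 Luminescence read-out: after 16 hr compound exposure at 37C, ATAD5-luciferase HEK293T cells received Amplite, 30 min RT, then CCD imaging. A rise in signal marks genotoxic stress.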

[3] = qHTS assay for small molecules that induce genotoxicity in human embryonic kidney cells expressing luciferase-tagged ATAD5 - cell viability (AID 651634; calls by dose curve; note: nearly all actives have a fitted effect of over 25% in size); settings: HEK293T ATAD5-luc cells viability, CellTiter-Fluor, 15.5 h; series mostly up to 83.3 µM
Outline: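 HEK293T ATAD5-luc cells, 2,000/well; compound 15.5 hr, 37C/5% CO2; CellTiter-Fluor 30 min, 37C; fluorescence read.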

[4] = qHTS assay for small molecule disruptors of the mitochondrial membrane potential - cell viability (AID 720634; calls by dose curve;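 note: human HepG2 liver cancer cells; nearly all actives have a fitted effect of over 20% in size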); settings: HepG2 viability, ATP luminescence (CellTiter-Glo), 1 h; series mostly up to 83.2 µM
Outline: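 Luminescence from CellTiter-Glo (ATP content) gave viability in HepG2 cells, read in the same wells as the MMP dye assay after 1 hr compound exposure at 37 C.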

[5] = qHTS assay for small molecule disruptors of the mitochondrial membrane potential (AID 720635); settings: HepG2 mitochondrial membrane potential, Mito-MPS dye ratio; series mostly up to 83.2 µM
Outline: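 Mitochondrial membrane potential tracked with Mito-MPS dye, red aggregates (ex 540/em 590 nm) against green monomers (ex 490/em 535 nm). Compound treatment 1 hr at 37C, dye 30 min in HepG2.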

[6] = qHTS assay to test for compound auto fluorescence at 590 nm (red) in HepG2 cells (AID 720674); settings: HepG2 autofluorescence, red 540/590 nm, 1 h; series mostly up to 91.3 µM
Outline: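 Red autofluorescence (Ex/Em 540/590 nm, Rose Bengal sodium equivalents) was measured in HepG2 cells, 2,000 per well in MEM plus 10% FBS, plated overnight at 37 C. Readings were taken 1 hr after adding 23 nL compound or DMSO, at 37 C and 5% CO2.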

[7] = qHTS assay to test for compound auto fluorescence at 535 nm (green) in HepG2 cells (AID 720675); settings: green autofluorescence 485/535 nm, 1 h; series mostly up to 91.3 µM
[8] = qHTS assay to test for compound auto fluorescence at 460 nm (blue) in HEK293 cells (AID 720678); settings: blue autofluorescence 405/460 nm; series mostly up to 91.3 µM; note: potency is the fitted concentration of half-maximal effect
Outline: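 Measured: blue fluorescence (Ex 405/Em 460 nm) of compound-treated HEK293 cells, incubated overnight at 37C with 5% CO2 and scaled to triamterene equivalents.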

[9] = qHTS assay to test for compound auto fluorescence at 590 nm (red) in HEK293 cells (AID 720679); settings: red autofluorescence 540/590 nm; series mostly up to 91.3 µM
Outline: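 Using HEK293 cells at 2,000 per well, the screen added 23 nL of each compound after cell attachment and incubated overnight (37C, 5% CO2). The plate reader then captured red-label fluorescence, Ex/Em 540/590nm.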

[10] = qHTS assay for small molecule agonists of the p53 signaling pathway - cell viability (AID 651633; calls by dose curve; note: nearly all actives have a fitted effect of over 30% in size); settings: p53RE-bla HCT-116 viability, ATP luminescence, 16 h; series mostly up to 83.3 µM
Outline: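 Viability counter-read: CellTiter-Glo luminescence (30 min, room temperature) in the same p53RE-bla plates. These plates had been exposed to compounds for 16 h at 37 C.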
Tags give direction and shape of the fitted curve or compound fluorescence and quenching.

Structure (SMILES)	Potency [1]	Potency [2]	Potency [3]	Potency [4]	Potency [5]	outcome [6]	outcome [7]	Potency [8]	outcome [9]	Potency [10]	fluorescence, relative to Rose Bengal [6]	fluorescence, % of fluorescein control [7]	fluorescence, % of triamterene [8]	fluorescence, % of fluorescent control [9]
CCOC(=O)CC(=O)c1cc(F)c(Cl)nc1Cl	inactive	inactive	inactive	inactive	inactive	inactive	inactive	inactive	inactive					
C=CCCCCCC	inactive	inactive	inactive	inactive	inactive		inactive	inactive	inactive					
N#CCc1cccc(C(F)(F)F)c1	inactive	inactive		inactive	inactive	inactive	inactive	inactive		inactive				
NCCCOCCOCCOCCCN	inactive	inactive		inactive	inactive	inactive	inactive	inactive	inactive	inactive				
CCC(=O)OC(C)(C)C1CC=C(C)CC1 (configuration not stated)	inactive	inactive				inactive	inactive	inactive	inactive	inactive				
NC(=S)N/N=C/c1cccnc1	inactive	inactive			inactive	inactive	inactive	inactive	inactive	inactive				
Nc1nc(N)c2nc(CNc3ccc(C(=O)N[C@@H](CCC(=O)O)C(=O)O)cc3)cnc2n1	inactive and 57.1 nM (active)	inactive	inactive	inactive		inactive	inactive	inactive and 39.8 µM [fluorescent] (active)	inactive					
Oc1ccc2c(c1)OCO2	inactive	inactive		inactive	inactive	inactive	inactive	inactive	inactive	inactive				
CCCCCCCCCCCCCCCBr	inactive	inactive				inactive		inactive	inactive	inactive				
O=C(C(=O)c1ccc(Br)cc1)c1ccc(Br)cc1	inactive	inactive	inactive	inactive							-0.609% [at 18.6 µM] (inactive)	0.0081% [at 18.6 µM] (inactive)	0.126% [at 18.6 µM] (inactive)	0.203% [at 18.6 µM] (inactive)
CCCCOCCOCCOCCOCCO		inactive	inactive	inactive	inactive	inactive	inactive	inactive	inactive	inactive				
Cc1c(Cn2ccnc2)c2ccccc2n1CCC(=O)O	inactive	inactive	inactive		inactive	inactive	inactive							
CC(C)(C)c1ccc(OCC2CO2)cc1 (configuration not stated)		inactive	inactive	inactive	inactive	inactive		inactive		inactive				
CN(C)CCCNCCCN		inactive	inactive	inactive	inactive	inactive	inactive		inactive	inactive				
CN(C(=O)CCCOc1ccc2[nH]c(=O)ccc2c1)C1CCCCC1	inactive		inactive	inactive		inactive	inactive	inactive	inactive					

Source: PubChem BioAssay (Tox21)
